Consider six compounds from PubChem BioAssay (NCI).

Values joined by “and” are separate entries in the source; they are usually repeats but may differ in a detail not shown here. Equal entries are not always repeated. About 83,000 compounds went through this panel and 20% of them were active in at least one assay; those are over-represented in the sample as a whole.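 Step 1: grow cells in 96-well plates. Step 2: add test compound at a single concentration. Step 3: incubate 48 h. Step 4: record percent growth.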 Unmarked numbers belong to inactive results. Active and inactive are the calls of the source. Rule for the calls: active = growth percent below 10; inactive = the rest.

Common to all, as to test: NCI-60 one-dose screen, 48 h (100 = growth as untreated, 0 = no growth, -100 = all killed)
Holding throughout (conditions): 10 µM unless noted

Test [1] relates to HT29 colon.
Test [2] has as its system SNB-75 CNS.
Test [3] relates to SNB-19 CNS.
In test [4] the test system is U251 CNS.
The subject of test [5] is PC-3 prostate.
The test system of test [6] is SK-MEL-5 melanoma.
Test [7] has as its system UACC-62 melanoma.
Test [8] has as its system LOX IMVI melanoma.
Test [9] relates to SK-MEL-28 melanoma.
Test [10] has as its system SK-MEL-2 melanoma.
Test [11] relates to SN12C renal.
Test [12] deals with UO-31 renal.
In test [13] the test system is TK-10 renal.
The test system of test [14] is CAKI-1 renal.
The test system of test [15] is A498 renal.
The subject of test [16] is CCRF-CEM leukemia.
For test [17], the system named is MOLT-4 leukemia.
The subject of test [18] is ACHN renal.
In test [19] the test system is EKVX NSCLC.

On to `CCN(CC)CCO/N=C1\CC(c2ccc(OC)c(OC)c2)Oc2ccccc21` (stereo not drawn), for which the growth in test [1] was 74.8%; in [2] it was 68%; in test [3] it was 98.5%; in [4] it was 93.6%; in [5] it was 83%; in [6], 93.4%. Further, the growth was 107% in [7]; 89.6% in test [8]; 107% in test [9]; 104% in test [10]; 99.1% in test [11]; 71.7% in test [12]. For the same compound, the growth in test [13] is 86.9%; in test [14], 83.3%; in test [15], 112%; in [16], 93%; in test [17], 90.6%.

Regarding `O=C(O)C(Cc1ccc(OS(=O)(=O)Cc2ccccc2)cc1)NS(=O)(=O)Cc1ccccc1` (stereo not drawn), the growth in test [1] was 101% and 119%; in test [2] it was 85.7% and 94.9%; in [3], 96.6% and 105%; in test [4] it was 104%; in [5], 123% and 101%; in test [6] it was 97.5% and 108%. In addition, the growth in test [7] is 108% and 97.9%; in test [8] it was 98%; in test [10] it was 110% and 108%; in [11] it was 110% and 104%; in test [12], 95.8% and 86.1%; in test [13], 101% and 110%. The growth in [18] is 105% and 101%; in [14] it was 90.9% and 98.6%; in [15] it was 114% and 130%; in test [16] it was 115% and 112%; in [17], 121% and 102%.

As to `COc1cc(C2c3cc4c(cc3C(OC(=O)C[n+]3ccccc3)C3COC(=O)C23)OCO4)cc(OC)c1OC` (stereo not drawn), the growth in [1] was 4.68% (active); in [2] it was 48.3%; in [3] it was 27.5%; in [4], 2.86% (active); in test [5], 35%; in test [6] it was -32.5% (active). Besides, the growth is 15.9% in test [7]; 12.7% in test [8]; 61.6% in test [9]; 33.5% in [10]; 42.5% in test [19]; 12.4% in test [11]. Further, the growth in test [12] was 39.4%; in [13], 63.4%; in test [18], 20.9%; in test [14], 18.1%; in [15] it was -19.9% (active); in [16], 12.9%. The growth in test [17] is 15.5%.

Consider `CN(C)CC(CN(C)C)C(O)c1ccccc1` (stereo not drawn), for which the growth in [1] is 100%; in test [2], 94.5%; in [3], 109%; in [4] it was 99.5%; in test [5] it was 101%; in [6], 106%. The growth in [7] is 106%; in test [8] it was 97.8%; in test [9] it was 105%; in test [10], 94.4%; in test [19], 96.1%; in [11] it was 103%. The growth in [12] was 96.1%; in test [13], 89.5%; in test [18], 105%; in test [14] it was 98.2%; in test [15], 109%; in test [16], 104%. The growth in test [17] is 106%.

For `Cc1c(Cl)cc(Cl)c(N)c1Cl`, the growth in test [1] is 108%; in [2] it was 91.2%; in test [3], 109%; in test [4], 99.4%; in [5], 92.2%; in test [6], 106%. Moreover, the growth was 105% in test [7]; 99% in test [8]; 110% in [9]; 104% in test [10]; 103% in [19]; 117% in test [11]. Further, the growth was 92.6% in [12]; 109% in test [13]; 88.7% in [14]; 91% in test [15]; 95.5% in [16]; 110% in test [17].

On to `CC(O)CCNC(c1ccccc1)C(O)c1ccccc1` (stereo not drawn), for which the growth is 97.3% in test [1]; 96.5% in test [2]; 106% in test [4]; 94.8% in test [5]; 109% in test [6]; 108% in [7]. For the same compound, the growth in [8] was 99%; in test [9], 112%; in test [10], 99.4%; in [19], 115%; in test [11], 108%; in test [12] it was 92.9%. The growth in test [13] was 106%; in [18] it was 109%; in test [14], 104%; in [15], 103%; in [16], 93.7%; in test [17], 102%.
